Source: PubChem (National Center for Advancing Translational Sciences (NCATS))
Shown is part of a subset that was picked to be rich in hits.
TCR act – T cell receptor activation. primary human leukocytes, anti-CD3, IL-2 HTRF, 48 h. AID 504894. Potency, µM (titrated, usually from 9.22 µM), for the others: at the highest dose activation of IL-2 secretion, most hits filed as activators. 330,000 tested, under 10 active; note: % of control where 0% means no effect
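48 hr co-incubation of compounds, a-CD3 beads and primary human leukocytes; IL-2 quantified homogeneously by HTRF with anti-IL-2 K and d2 conjugates.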
PTHR1 ag – agonists of human PTHR1 parathyroid hormone receptor. Q03431. HEK293 GP2 PTHR1 cells, GloSensor cAMP luminescence, 1 h. Potency, µM (doses to about 115 µM), without a hit: at the top dose activation, usual class: activators. 410,000 compounds, 0.075% hits. AID 743266; note: potency is the fitted concentration of half-maximal effect; nearly all actives have a fitted effect of over 55% in size
Target sequence (Q03431 whole entry, looked up): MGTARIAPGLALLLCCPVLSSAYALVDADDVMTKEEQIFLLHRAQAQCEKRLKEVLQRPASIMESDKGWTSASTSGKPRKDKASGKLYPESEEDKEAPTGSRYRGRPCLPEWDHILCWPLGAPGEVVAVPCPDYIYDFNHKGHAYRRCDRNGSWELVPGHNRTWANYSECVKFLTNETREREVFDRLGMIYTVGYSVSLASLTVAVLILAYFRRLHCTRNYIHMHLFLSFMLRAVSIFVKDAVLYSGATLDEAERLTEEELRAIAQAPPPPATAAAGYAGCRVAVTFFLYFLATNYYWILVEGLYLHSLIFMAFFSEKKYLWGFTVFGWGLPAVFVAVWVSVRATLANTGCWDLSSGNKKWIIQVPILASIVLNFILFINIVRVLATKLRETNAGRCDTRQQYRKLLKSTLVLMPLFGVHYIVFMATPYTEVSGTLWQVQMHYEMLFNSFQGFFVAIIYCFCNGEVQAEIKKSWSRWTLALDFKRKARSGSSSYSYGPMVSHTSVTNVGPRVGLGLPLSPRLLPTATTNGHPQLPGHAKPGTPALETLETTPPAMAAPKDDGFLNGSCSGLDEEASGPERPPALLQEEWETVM
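HEK-293-derived GP2 cells expressing PTHR1 and a GloSensor cAMP reporter, 3,000/well, plated overnight, given luciferin plus IBMX (each 0.5 mM as added) for 1 h at 37 °C, then compound for 1 h at 37 °C. Luminescence was read after 15 min at room temperature.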
RXFP1 antagonist – RXFP1 (human) relaxin receptor antagonism | Q9HBX9 | HEK293-RXFP1, relaxin-stimulated cAMP HTRF, 30 min; active compounds read low | activity change, negative = inhibition, % at 57.5 µM | 350,000 compounds, 0.59% hits;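 active = activity change of -60% or lower, but not beyond a set lower limit; inconclusive = change between -60% and -40%, or beyond the set limit; inactive = change above -40%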; note: % is set by controls: 0 for no effect and ±100 for the full control effect
RXFP1 agonist – activates the human relaxin receptor RXFP1. Q9HBX9. HEK293T-RXFP1 cAMP TR-FRET, 30 min; response scale: percent of porcine relaxin response, buffer zero. Potency, µM (doses to about 57.5 µM), inactives show at the highest dose activation, hits mostly activators. 370,000 compounds, 0.3% hits; note: potency is the fitted concentration of half-maximal effect; % is set by controls: 0 for no effect and ±100 for the full control effect; nearly all actives have a fitted effect of over 60% in size
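HEK293T cells stably expressing RXFP1 were pretreated with the PDE4 inhibitor Ro 20174, exposed to compounds for 30 min at 37C, lysed, and cAMP was read by TR-FRET. Data normalized to buffer (basal) and 29 nM porcine relaxin (100%).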
NPSR antag – neuropeptide S receptor (human) antagonism, cAMP; Q6W5P4; CHO-NPSR cells, cAMP TR-FRET, antagonist mode; Potency, µM (doses to about 38.3 µM), for inactives: at the highest dose activity change, negative = inhibition, usual class: inhibitors; 220,000 compounds, 1% hits; AID 1461; note: potency is the fitted concentration of half-maximal effect; % is set by controls: 0 for no effect and ±100 for the full control effect; nearly all actives have a fitted effect of over 50% in size
TSHR antagonist – blocks TSH signaling through the human TSH receptor. P16473. TSHR-expressing cells, TSH-stimulated cAMP HTRF, 2 h; active compounds read low. activity change, negative = inhibition, % at 11.5 µM. 330,000 compounds, 0.2% hits. AID 504810;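 active = activity change below a set negative limit, meaning inhibition stronger than a set level, cut at about -70% in these data; inconclusive = activity change between two set negative limits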; note: % is set by controls: 0 for no effect and ±100 for the full control effect
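Read-out is FRET at 665 nm (cryptate excitation 337 nm) from a cryptate-tagged anti-cAMP antibody, competed by cell cAMP against cAMP-d2. Compounds are tested on freshly harvested TSHR cells challenged with 4nM TSH (EC80) for 2 hours at 37 deg C.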
Starred values were filed as active, the others as inactive; i = inactive; ? = inconclusive; · = no result given; [ ] = dose if it differs, or a comment. Unless noted, calls come from the whole dose curve; as a rule, active = well fitted curve in the direction sought with a large enough effect; inconclusive = small, poorly fitted or top-dose-only effect, or another doubt; inactive = no such curve, though single readings can be large; an effect the other way counts as inactive or inconclusive.

SMILES	TCR act	PTHR1 ag	RXFP1 antagonist	RXFP1 agonist	NPSR antag	TSHR antagonist
CC(=O)N1c2ccc(S(=O)(=O)NCCC(=O)Nc3ccccc3C)cc2CC1C (centres undefined)	0%	i	15	0%	·	-133*
Cc1[nH]c2ccccc2c1CCN(Cc1cccnc1)C(=S)Nc1ccc(F)cc1	-5%	-5%	·	0%	7.9µM*	6
COc1ccc(-c2cc3nc(C)c(CCC(=O)NCc4ccccc4Cl)c(C)n3n2)c(OC)c1	·	-14%	·	2%	·	·
O=c1[nH]c(=S)[nH]c2c1CN(Cc1ccc(F)cc1)CC2	-1%	i	-8	-3%	·	-139*
O=C(CSc1nnnn1-c1ccccc1)CSc1nnnn1-c1ccccc1	-2%	12%[57.5 µM]	-1	2%	-22%[46.1 µM]	-7
Cc1ccc(SCc2nc(-c3ccc(C(=O)NCc4ccc(Cl)cc4)cc3)oc2C)cc1	·	26%	-3	3%	·	·
Cc1cccc(NC(=O)c2oc3ccc(S(=O)(=O)N4CCCCC4)cc3c2C)c1C	·	-61%	-6	1%	·	·
Cc1ccc(NS(=O)(=O)c2ccc3[nH]c4c(c3c2)CCCC4)cc1N(C)C	·	i	-24	-2%	·	·
O=C(CCS(=O)(=O)c1nc(-c2cccs2)cc(C(F)(F)F)n1)Nc1ccc(F)c(Cl)c1	·	-37%	-60*	0%	·	·
CCOC(=O)c1ccccc1-n1c(C)cc(C2N=C(N)Nc3nc4ccccc4n32)c1C (centres undefined)	0%	6%	19	0%	13µM*	3
CC(=O)c1ccc(NC(=O)CSc2nnc(-c3ccco3)c(-c3ccco3)n2)cc1	6%	-2%	-71*	-3%	2%	-11
Cc1cc(Br)c2[nH]cc(CCNC(=O)c3ccco3)c2c1	-3%	-16%	-88*	-1%	·	-5
CCOC(=O)c1[nH]c(C)c(C(=O)NC(CC)Cc2ccccc2)c1C (centres undefined)	·	i	2	-3%	·	·
COc1ccc(-c2nn(-c3ccccc3)cc2C(=O)n2nnc3ccccc32)cc1	-4%	i	-3	6%	10µM*	7
Cc1cccc(OCC(=O)NCCc2nc3ccccc3[nH]2)c1C	·	-1%	-13	4%	·	·
CCOc1ccc(C(=O)c2cn(CC(=O)Nc3ccc(OC)cc3)c3cc4c(cc3c2=O)OCO4)cc1	·	i	·	25µM*	·	·
CCN1CCCC1CNC(=O)c1ccc2c(c1)N(Cc1cccc(Cl)c1)C(=O)c1ccccc1S2(=O)=O (centres undefined)	2%	i	-25	-2%	·	5
CCOC(=O)c1c(C)oc2nc(C)nc(NCC3CCN(Cc4ccc(Cl)cc4)CC3)c12	·	11%	-18	25%	·	·
CCOC(=O)N=Nc1c(O)n(CC(=O)OC)c2ccccc12	-1%	i	11	-1%	-17%	-6
CN(C)c1ccc(/C=N/NC(=O)COc2ccccc2)cc1	-1%	i	-7	3%	-3%	4
O=S(=O)(Nc1ccccn1)c1ccc(-n2cccn2)cc1	-7%	-15%	-108*	-3%	·	-10
CCN(Cc1ccccc1)C(=O)CN1C(=O)COc2ccc(S(=O)(=O)N(CC)CC)cc21	·	1%	·	0%	·	·
CCOC(=O)c1c(C)[nH]c(=S)c(C#N)c1-c1ccc(OC)cc1	0%	i	-9	6%	-18%[46.1 µM]	-11
CCN1/C(=C/c2ccc3cc(C)ccc3[n+]2CC)Sc2ccccc21	4%	-67%	-17	26%	10µM*	?
CCOC(=O)c1ccccc1NC(=O)CSc1nc2cn(CC)nc2c(=O)n1Cc1ccc(Cl)cc1	·	-8%	·	8%	·	·
SMILES	TCR act	PTHR1 ag	RXFP1 antagonist	RXFP1 agonist	NPSR antag	TSHR antagonist
CCOC(=O)/C=c1\s/c(=C\c2ccc(-c3ccccc3)cc2)c(=O)n1CC(=O)NCc1ccc2c(c1)OCO2	-1%[46.1 µM]	i	-5	1%	2%	20
CCc1nnc(NC(=O)CN2CCC(O)(c3ccccc3OC)CC2)s1	0%	i	12	0%	-2%[46.1 µM]	2
COc1ccc(CN2C(=O)/C(=C/c3ccc(-c4ccc(Cl)c(C(=O)O)c4)o3)SC2=S)cc1	·	·	·	0%	6.3µM*	-15
CCN1CCN(Cc2c(O)ccc3c2O/C(=C\c2ccc(C)cc2)C3=O)CC1	-7%	21%	-1	11%	10µM*	-1
COc1cccc(N2CCN(c3ncnc4c3[nH]c3ccc(F)cc34)CC2C)c1 (centres undefined)	7%	-21%[57.5 µM]	-69*	5%	2.5µM*	-105*
COc1cc(NS(=O)(=O)c2ccc(OC)c(C)c2C)c(OC)cc1Cl	0%	-2%[57.5 µM]	-9	1%	20µM*	-36
O=C(CN1C(=O)/C(=C/c2ccc(F)cc2)SC1=S)NC1C=CS(=O)(=O)C1 (centres undefined)	-1%	i	-18	-3%	·	0
COc1ccc(C(=O)Nc2nnc(SCc3cc(=O)c4cc(C)ccc4[nH]3)s2)cc1OC	·	i	-15	4%	·	·
COc1ccc(OC)c(C(=O)CSc2ncc3c(n2)-c2ccccc2N(Cc2ccccc2C)S3(=O)=O)c1	·	-3%	4	12%	·	·
O=C(Nc1ccc2nc(SCC(=O)N3CCOCC3)sc2c1)c1cccc(F)c1	·	-19%	-86*	0%	·	·
CCOc1cc(/C=N/NC(=O)c2ccccn2)ccc1OC(=O)c1ccc(F)cc1	5%	-2%	-93*	3%	·	-12
CCOc1ccc(-n2c([S-])c(C(=O)Nc3ccc(S(=O)(=O)N4CCOCC4)cc3)[n+]3cc(C(N)=O)ccc23)cc1	-20%	-2%	-2	32µM*	47%[7.67 µM]	0
O=C(COC(=O)c1n[nH]c2ccccc12)Nc1ccc(Cl)cc1[N+](=O)[O-]	-1%	i	-75*	2%	-6%	-18
O=C(O)CCSc1nc2ccccc2n1Cc1ccccc1	-12%	-10%	-1	1%	·	-117*
CCCCc1ccc(NC(=O)COc2cccc3c(=O)n(C)ccc23)cc1	·	-23%	·	5%	·	·
Cc1ccc(C(=O)NCC2CCCN2S(=O)(=O)c2cccs2)cc1C (centres undefined)	3%	-22%	-1	0%	·	-4
CCOC(=O)C1=C(N)OC2=C(C(=O)CC(C)(C)C2)C1c1ccc(C)s1 (centres undefined)	-4%	-11%	-62*	-4%	-33%	1
O=C(Nc1ncccn1)c1ccc(Cl)c([N+](=O)[O-])c1	-2%	50µM*	-3	1%	·	31
C(=N\Nc1nc2ccccc2[nH]1)/c1ccncc1	5%	-3%	3	-4%	-27%	-88*
CCOc1ccccc1CNS(=O)(=O)c1cc2c(cc1C)NC(=O)CO2	·	-35%	-7	2%	·	·
COc1cc(/C=C2\C(=O)ON=C2c2ccccc2)cc(Cl)c1O	3%	-35%	-6	1%	7.9µM*	-6
CC1=C/C(=N\NC(=S)Nc2cccnc2)CC(C)(C)C1	8%	i	-4	2%	1.3µM*	-7
COC(=O)C(C)(C)ONC(=O)Nc1ccccc1Cl	4%	i	-65*	0%	8%	-9
Cc1ccc(NC(=O)CSc2nc3ncc(Br)cc3[nH]2)cc1C	-3%	-13%	7	?	·	-88*
